This is a sample that favours compounds with a hit; in the whole collection about 7.3% have one here.
FLuc counter = counter-screen for miR-21 project: firefly luciferase inhibitors or activators; purified FLuc, Km substrates, luminescence inhibition; hit rate 6.9% among 360,000; Potency, µM (top dose mostly 57.5 µM), for inactives: at the highest dose activity change, negative = inhibition, usual class: inhibitors;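 also: plate controls were vehicle for no effect and reference inhibitor for full effect; nearly all actives have a fitted effect of over 55% in size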
Target sequence (P08659 whole entry, looked up): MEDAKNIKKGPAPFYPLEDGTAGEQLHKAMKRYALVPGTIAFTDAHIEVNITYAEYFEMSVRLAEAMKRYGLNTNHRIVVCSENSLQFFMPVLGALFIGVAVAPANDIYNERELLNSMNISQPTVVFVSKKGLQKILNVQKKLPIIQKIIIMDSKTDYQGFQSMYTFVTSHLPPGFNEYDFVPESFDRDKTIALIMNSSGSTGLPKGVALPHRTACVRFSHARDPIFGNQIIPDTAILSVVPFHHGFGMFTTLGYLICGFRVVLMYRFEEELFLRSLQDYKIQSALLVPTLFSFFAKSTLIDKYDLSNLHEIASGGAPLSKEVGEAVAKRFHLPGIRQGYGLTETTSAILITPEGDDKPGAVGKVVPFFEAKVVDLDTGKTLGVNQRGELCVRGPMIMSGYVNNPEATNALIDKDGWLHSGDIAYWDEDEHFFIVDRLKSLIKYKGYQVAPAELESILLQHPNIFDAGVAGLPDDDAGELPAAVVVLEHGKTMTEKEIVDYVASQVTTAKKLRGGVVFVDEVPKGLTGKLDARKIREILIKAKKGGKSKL
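Purified P. pyralis luciferase (10nM final) with 10uM D-luciferin and 10uM ATP (Km levels) in 50mM Tris acetate pH 7.5, 10mM Mg acetate, 0.01% Tween-20, 0.05% BSA; qHTS 6-point titration, ~60 µM downward; luminescence read.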
ELG1 genotox = inducers of genotoxicity in HEK293T ELG1-luciferase cells | HEK293T ELG1-luciferase reporter, luminescence, 16 h | Potency, µM (series often up to 46 µM), inactives show top-dose activity change, positive = activation, hits mostly activators | hit rate 1.3% among 330,000 | AID 504466; also: % of control where 0% means no effect; nearly all actives have a fitted effect of over 60% in size
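Quantitative HTS format in 1536-well plates. HEK293T ELG1-luciferase reporter cells receive test compound and are incubated 16 hr at 37 °C, 5% CO2; ONE-Glo added, 30 min room temperature, then luminescence read.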
SMN2 splice up = increases expression of the SMN2 splice variant; hit rate 2.8% among 210,000; Potency, µM (doses to about 46.1 µM), without a hit: top-dose activity change, positive = activation, usual class: activators; HEK293 SMN2-luciferase splicing reporter, luminescence, 30-36 h; also: % of control where 0% means no effect; nearly all actives have a fitted effect of over 55% in size
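HEK293 cells carry an SMN2 minigene-luciferase reporter in which exon 7 inclusion puts luciferase in frame. Cells were seeded at 2000 cells/well, attached for 10-12 hours, then exposed to compounds for 30-36 hours at 37C before ONE-Glo luminescence.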
NPC1 promoter act = activators of NPC1 promoter | Huh7 NPC1 promoter luciferase reporter, 24 h | Potency, µM (top dose mostly 9.22 µM), inactives show top-dose activation, hits mostly activators | AID 485313 | hit rate 2.4% among 320,000; also: % of control where 0% means no effect; nearly all actives have a fitted effect of over 60% in size
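Readout is luciferase luminescence, reflecting NPC1 promoter activation in stably transfected Huh7 cells after 24 h compound exposure at 37 °C in reduced-serum medium with 10% FBS.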
KinaseGlo FLuc = blocks Kinase-Glo luciferase, a counter-screen artifact. Kinase-Glo luciferase, ATP luminescence, 8 min. hit rate 0.28% among 200,000. AID 1379. Potency, µM (series often up to 38.3 µM), without a hit: at the highest dose activity change, negative = inhibition, actives largely listed as inhibitors; also: % is scaled to controls: 0 for no effect and ±100 for the full control effect; nearly all actives have a fitted effect of over 60% in size
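Recombinant Kinase-Glo luciferase, 10 uM ATP (linear range), luciferin; imidazole pH 7.2 / KCl / MgCl2 / Tween / BSA buffer; 8 min RT; luminescence.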
Rab9 prom act = Rab9 promoter activation; AID 485297; hit rate 2.8% among 320,000; Potency, µM (doses to about 9.22 µM), without a hit: top-dose activation, negative = inhibition, most hits filed as activators; Huh7 Rab9 promoter-luciferase reporter, luminescence, 24 h; also: % of control where 0% means no effect; nearly all actives have a fitted effect of over 60% in size
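Using Huh7 cells stably transfected with Rab9 promoter–luciferase, compounds were incubated 24 h at 37 °C, 5% CO2; luciferase luminescence was read 10 min after reagent addition.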
Active calls of the source: *; ? = inconclusive; . = no result shown; [ ] = dose if it differs, or a comment. Calls follow the shape of the dose curve; as a rule, active = well fitted curve in the direction sought with a large enough effect; inconclusive = small, poorly fitted or top-dose-only effect, or another doubt; inactive = no such curve, though single readings can be large; an effect the other way counts as inactive or inconclusive. Potency is read from the fitted curve at half-maximal effect.

SMILES | FLuc counter | ELG1 genotox | SMN2 splice up | NPC1 promoter act | KinaseGlo FLuc | Rab9 prom act
O=C(Nc1ccc2ccccc2n1)C1CCCCC1 | 6µM* | ? | . | 1.1µM* | . | 0.79µM*
c1ccc2c(c1)Cc1cc3ccccc3nc1-2 | 0.95µM* | 3.7µM* | 4µM* | 1.3µM* | 10µM* | 0.4µM*
Cc1cccnc1NC(=O)COc1ccc2c(c1)CCC2 | 17µM* | 9.2µM* | . | ? | . | ?
CC(C)n1cc(NC(=O)c2cc(-c3ccccc3)on2)cn1 | 15µM* | 18µM* | 6% | -16% | -6% | -9%
CSc1ccc(/C=C/C(=O)N2CCN(c3ccccn3)CC2)cc1 | 13µM* | 3% | . | 4% | . | 0%
CCc1ccc(OCC(=O)Nc2ncn[nH]2)cc1 | 13µM* | ? | ? | ? | -5% | 4.5µM*
O=C(O)Cn1cc(/C=C2\SC(=O)N(c3ccccc3)C2=O)c2ccccc21 | 12µM* | 7% | 1% | -1% | -2% | 0%
CCOC(=O)C1CCCN(C(=O)c2cccc(NC(=O)c3nsc4ccccc34)c2)C1 (stereo unspecified) | 9.5µM* | . | . | . | . | .
Cc1c(C)c2ccc(OCC(=O)c3ccccc3)cc2oc1=O | ? | ? | . | 2.2µM* | . | 3.5µM*
O=C(NCC1CCCO1)c1ccccc1 (stereo unspecified) | 0% | . | 2% | . | -3% | .
CCN(CC)c1ccc(/C=C/c2cc(-c3ccccc3)c3ccccc3n2)cc1 | ? | -1% | . | -7% | . | -4%
COc1ccc(NC(=O)NCCN2C(=O)C3C4C=CC(C4)C3C2=O)cc1 (stereo unspecified) | ? | ? | 11µM* | ? | 4% | ?
CCn1nnc(NC(=O)c2sc3ccccc3c2Cl)n1 | 9.5µM* | 21µM* | 11µM* | 2.2µM* | -5% | ?
Cc1ccc(C(=O)CC(=O)c2cc(Cl)ccc2O)cc1 | 17µM* | 15µM* | 26% | 19% | 18% | 19%
Cc1cc(C(=O)N/N=C/c2cn(C)nc2C)c2ccccc2n1 | 0% | 0% | . | -5% | . | -1%
Cc1ccc(Cl)cc1N1CCN(C(=O)CCSCc2ccccc2F)CC1 | 1% | . | . | . | . | .
c1cncc(-c2nnc3sc(-c4ccco4)nn23)c1 | 2% | -3% | -19% | -6% | -1% | 1%
Cc1ccc(N2CCN(c3ccc(NCc4nc5ccccc5n4C)cc3)CC2)cc1 | -19% | 0% | -25% | 0% | -3% | 2%
O=C1CC(/C=C/c2cccnc2)=Nc2ccccc2N1 | -19% | -8% | -88% | 17% | ? | 17%
CCOC(=O)c1[nH]c(C)c(C(=O)Nc2ccc(C)c(C)c2)c1C | -9% | 11% | 18% | ? | 2% | 1.4µM*
COc1cccc(NC(=O)C(=O)NCCCN2CCCC2=O)c1 | 19µM* | ? | . | ? | . | 28%
CS(=O)(=O)NN1C(=O)c2ccccc2NC1c1ccccc1 (stereo unspecified) | -3% | 0% | . | -10% | . | 1%
CCc1nnc(NC(=O)CSc2ncc(-c3ccccc3)n2C)s1 | ? | 18µM* | -19% | 7% | -1% | 29%
CCOC(=O)c1cnn(C(=O)c2ccccc2)c1N | 19µM* | 1% | -8% | -1% | -27% | 4%
O=C(N/N=C\c1c[nH]c2ccccc12)c1ccc(O)cc1 | 15µM* | 12% | . | 22% | . | 17%
SMILES | FLuc counter | ELG1 genotox | SMN2 splice up | NPC1 promoter act | KinaseGlo FLuc | Rab9 prom act
O=C(OCC(=O)N1CCCCCC1)c1ccc(F)cc1F | 13µM* | 1% | . | 15% | . | 3.5µM*
Cc1cc(=O)c2cc(C(=O)Nc3ccc(C)c(C)c3)ccc2[nH]1 | 4% | . | . | . | . | .
CC(=O)Nc1ccc(NC(=O)C/C(C)=N/NC(N)=S)cc1 | -3% | -5% | 9% | -5% | 2% | -3%
CCC1=C(C[C@H]2NCCc3ccccc32)C[C@@H]2c3cc(OC)c(OC)cc3CCN2C1 | . | . | -8%[9.22 µM] | . | -7%[7.66 µM] | .
O=C(NCCOc1ccccc1)C(=O)c1c[nH]c2ccccc12 | 27µM* | 4% | . | 12% | . | 14%
COc1cccc(Nc2c(Nc3cccc(OC)c3)c(=O)c2=O)c1 | 1% | 0% | . | -3% | . | -3%
Cc1cccc(S(=O)(=O)Nc2ccc(-c3cn4ccccc4n3)cc2)c1 | 17µM* | 10% | ? | 27% | 2% | ?
O=C(CCCOc1ccc(Cl)cc1Cl)N1CCN(c2ccccn2)CC1 | -17% | -4% | -3% | -3% | 2% | 8%
CCOc1ccc(NC(=O)Nc2ccc3nsnc3c2)cc1 | ? | -3% | 20% | 13% | 1% | 30%
Cc1cc(C)c(NC(=O)CSc2nc3ccccc3c3nc(-c4ccccc4)nn23)c(C)c1 | 0% | . | . | . | . | .
O=C(CSc1nc2c([nH]c3ccccc32)c(=O)n1-c1ccccc1)N1CCCc2ccccc21 | -4% | . | . | . | . | .
CCOC(=O)c1ccc(NC(=O)c2cc(S(=O)(=O)N3CCOCC3)ccc2O)cc1 | 15µM* | -18% | -47% | 0% | 3% | -2%
COc1ccc(N2Nc3n[nH]c(N)c3N2)cc1 | 27µM* | 8% | ? | 20% | 2% | ?

Source: PubChem (National Center for Advancing Translational Sciences (NCATS))
